Screens deposited in PubChem by National Center for Advancing Translational Sciences (NCATS).
ALDH1A1 inh – qHTS Assay for Inhibitors of Aldehyde Dehydrogenase 1 (ALDH1A1); Potency, µM (titrated, usually from 75.3 µM), most hits filed as inhibitors; Aldehyde dehydrogenase 1A1 (Homo sapiens), P00352; 220,000 tested, 7.3% active; Purified ALDH1A1, NADH fluorescence, propionaldehyde substrate
Target sequence (P00352 whole entry, looked up): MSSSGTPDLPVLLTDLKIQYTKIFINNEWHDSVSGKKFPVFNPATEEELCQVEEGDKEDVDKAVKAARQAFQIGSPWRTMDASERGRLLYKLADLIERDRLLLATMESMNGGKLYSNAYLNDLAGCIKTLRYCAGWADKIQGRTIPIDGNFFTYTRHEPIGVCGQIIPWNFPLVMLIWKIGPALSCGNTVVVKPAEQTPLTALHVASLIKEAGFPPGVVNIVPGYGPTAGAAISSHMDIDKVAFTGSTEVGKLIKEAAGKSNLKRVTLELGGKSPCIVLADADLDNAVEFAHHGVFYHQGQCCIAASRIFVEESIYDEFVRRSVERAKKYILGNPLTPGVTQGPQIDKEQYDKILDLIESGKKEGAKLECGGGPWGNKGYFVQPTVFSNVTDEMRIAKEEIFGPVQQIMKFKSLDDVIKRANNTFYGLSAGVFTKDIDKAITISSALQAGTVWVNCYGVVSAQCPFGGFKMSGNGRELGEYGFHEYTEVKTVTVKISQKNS
HPGD inh – qHTS Assay for Inhibitors of HPGD (15-Hydroxyprostaglandin Dehydrogenase); Potency, µM, actives largely listed as inhibitors; 150,000 tested, 4.3% active; 15-hydroxyprostaglandin dehydrogenase [NAD(+)] (Homo sapiens), P15428; AID 894, 2007; purified HPGD, NADH fluorescence kinetic, PGE2 substrate
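NADH formation kinetics: reaction with 30 uM PGE2 and 1 mM NAD+ (final), 20 nM enzyme, Tris-HCl pH 8 with Tween 20, after 15 min compound preincubation at room temperature. Fluorescence change, last versus first of five reads.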
PNC inhibitor – High Content Assay for Compounds that inhibit the Assembly of the Perinucleolar Compartment; PC3M PTB-GFP, PNC prevalence imaging, 16 h; active compounds read low; activity change (PNC), negative = inhibition, % at 10 µM; 140,000 tested, 3.1% active; AID 2417, 2010;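 active = readout at or below -70, meaning at least 70% loss of cells showing the perinucleolar compartment, a nuclear body marking cancer cells; inconclusive = readout between -30 and a set limit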
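Compounds are pinned in duplicate onto adhered PC3M cells stably expressing GFP-tagged PTB and incubated 16 h at 37 C. Cells are then fixed, nuclei stained with Hoechst, and PNC-positive cells counted.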
Numbers stand for hits; n = inactive; u = inconclusive; x = no result given; [ ] = another dose, or the depositor's remark. Sampled rows, rich in hits. Any-hit rate of the full collection: about 11%. Unless noted, calls follow the shape of the dose curve; as a rule, active = well fitted inhibition curve with a large enough effect (not every such curve was filed as active); inconclusive = small, poorly fitted or top-dose-only effect, or another doubt; inactive = no such curve, though single readings can be large or run the other way.

SMILES | ALDH1A1 inh | HPGD inh | PNC inhibitor
CCOC(=O)c1sc(NC(=O)CSc2nc3c(c(=O)n2-c2ccc(F)cc2)SCC3)c(C(=O)OCC)c1C | n | n | n
COc1ccc(Cl)cc1NC(=O)CSc1nnc(CNC(=O)c2ccco2)o1 | n | x | x
CCc1n[nH]c(=S)n1/N=C/c1ccc(NC(C)=O)cc1 | n | x | x
O=C1Cc2ccccc2N1c1c(Cl)cccc1Cl | n | n | u
CCCN(CCC)CCNC(=S)Nc1ccc2nc3n(c(=O)c2c1)CCCCC3 | n | x | x
CCc1nc(N2CCCCC2)c2oc3ccccc3c2n1 | 12.6µM | n | n
COc1ccc(S(=O)(=O)CCC(=O)NCCc2ccc(C)cc2)cc1 | 25µM | n | n
COc1cc2cc(C#N)c(SCC(=O)N3CCOCC3)nc2cc1OC | n | n | -100.0
Cc1ccc2nc(NC(=O)CCn3c(=O)sc4ccccc43)sc2c1 | u | n | n
O=Nc1c(O)n(Cc2ccc(Cl)c(Cl)c2)c2ccccc12 | n | u | n
Cc1ccc2[nH]c(=O)c(-c3nc4cc(C)ccn4c3NCc3ccco3)cc2c1 | n | n | n
CCOC(=O)C1(CC2CCCCO2)CCN(S(=O)(=O)c2cc(C)cs2)CC1 (centres undefined) | 10µM | x | x
Cc1cccc(Nc2nnc(SCC(=O)NC3CCCc4ccccc43)s2)c1C (centres undefined) | n | u | n
C#CCCCO/N=C1/C[C@@H](O)[C@@H](O)[C@@H]2[C@@H]3C(=O)N(Cc4ccccc4)C(=O)[C@H]3CC[C@H]12 | n[13.5 µM] | x | x
CCOC(=O)N1C=CC=C[C@@H]2[C@@H](N3C(=O)c4ccccc4C3=O)C(=O)N21 | n | n | u
C=CCNCCCCOc1ccc(OCC)cc1 | n | n | n
COc1ccccc1OCCCC(=O)Nc1ccc([N+](=O)[O-])cc1Br | n | x | x
CCCCC(=O)Nc1ncc([N+](=O)[O-])s1 | n | x | x
Cc1ccc(S(=O)(=O)N(CC(=O)NCc2cccnc2)C2CCCCC2)cc1 | n | x | x
CCN(CC(=O)Nc1cc(C)nn1-c1nc(C)cc(C)n1)Cc1ccccc1 | 20µM | n | n
COc1ccccc1CNC(=O)C(NC(=O)c1ccccc1)C(C)C (centres undefined) | n | x | x
Oc1ccc(-c2n[nH]c(=S)n2-c2ccc3c(c2)OCCO3)cc1 | 25µM | 20µM | n
Cc1cc(C)nc(-n2nc(C)cc2NC(=O)c2cccc(S(=O)(=O)N3CCCCC3)c2)n1 | u | n | n
Cc1ccccc1OCc1nnc(SCC(=O)Nc2ccc3c(c2)OCO3)n1C | n | n | n
Cc1cc(/C=N/NC(N)=S)c(C)n1-c1ccc(Br)cc1 | 16µM | x | x
SMILES | ALDH1A1 inh | HPGD inh | PNC inhibitor
O=c1c2cc3ccccc3n2cnn1Cc1ccccc1F | n | u | n
COc1ccc(C(CC(=O)Nc2cc(OC)cc(OC)c2)n2cccc2)cc1 (centres undefined) | n | n | n
Cc1ccc(NC2=NCC(=O)N2Cc2ccc3c(c2)OCO3)cc1 | n | n | n
Cc1cc(C=O)c(C)n1-c1ccc(N2CCCCC2)c([N+](=O)[O-])c1 | n | n | n
CCOC(=O)N1CCN(c2ccccc2OC)CC1 | n | x | x
O=C(CCN1CCc2ccccc2C1)Nc1ccccc1F | n | n | n
Cc1cc(C(=O)OCC(=O)Nc2ccc(F)cc2)c(C)o1 | n | n | n
Cc1ccc(NS(=O)(=O)c2ccc(OCC(=O)NCC3CCCO3)cc2)cc1 (centres undefined) | n | x | x
CCn1cc(C(=O)NCc2cccnc2)c2cc(OC)c(OC)cc2c1=O | 25µM | n | u
CCOC(=O)C1CCN(C(=O)c2ccc(NC(=O)C3CCCO3)cc2)CC1 (centres undefined) | n | 25µM | n
O=C1N(Cc2cccc(Cl)c2)C[C@@H]2C[C@@H](c3cccn3-c3nccs3)N3CCC[C@@]123 | n | x | x
Cc1cccc(C)c1-n1nnnc1SCSc1nnnn1-c1c(C)cccc1C | u | n | n
Cc1c(Br)c([N+](=O)[O-])nn1CCCC(=O)Nc1sc2c(c1C#N)CCC2 | 10µM | 13µM | u
COc1ccccc1CNC(=O)/C=C/c1ccc(Br)o1 | 12.6µM | x | x
COc1ccc(NC(=O)Nc2cccc(C(F)(F)F)c2)cn1 | n | x | x
O=C(NC1=C(NC2CCS(=O)(=O)C2)C(=O)c2ccccc2C1=O)c1ccccc1 (centres undefined) | 20µM | x | x
CC(=O)N1CCc2ccc(S(=O)(=O)N3CC(C)OC(C)C3)cc21 (centres undefined) | n | n | n
CC1=C(C(=O)Nc2ccc(Cl)cc2)C2(CCCCC2)C(C(N)=O)C(=S)N1 (centres undefined) | n | n | u
